“And” between values parts separate entries of the source, which are not always exact repeats. Identical values can stand only once. Screen size: about 5,500 compounds; about 2,000 (36%) were called active. Roughly 18% stayed inconclusive and do not appear here. No stated cut-off is given here; in the data, active means normalized growth mostly below about 0.91 (no sharp cut-off); inconclusive means no clear call, values can overlap the other calls; inactive means mostly above about 0.92. The list shows a part of the results.
Experiment: chemical genetic growth profiling, strain panel (AID 1159580);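 further: tested at 20 µM; growth read once vehicle control cultures reached saturation at 30 °C; 1 = growth at the plate median or of vehicle wells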
Details: S. cerevisiae deletion strains, growth OD

Measured: normalized growth

CC1(C)S[C@@H]2[C@H](NC(=O)[C@@H](N)c3ccc(O)cc3)C(=O)N2[C@H]1C(=O)O
inactive: locus YAL013W, strain DEP1, stronger effect = lower value 1.01 | locus YAL021C, strain ccr4, stronger effect = lower value 0.97 | locus YAL026C, strain drs2, stronger effect = lower value 0.976 | locus YAL030W, strain snc1, stronger effect = lower value 0.999 | locus YBL061C, strain skt5, stronger effect = lower value 1.01 | locus YBR009C, strain hhf1, stronger effect = lower value 0.951 | locus YBR021W, strain FUR4, stronger effect = lower value 1 | locus YBR023C, strain chs3, stronger effect = lower value 0.996 | locus YBR171W, strain sec66, stronger effect = lower value 0.987 | locus YBR229C, strain ROT2, stronger effect = lower value 1 | locus YBR231C, strain swc5, stronger effect = lower value 1 | locus YBR279W, strain paf1, stronger effect = lower value 0.99 | locus YCL011C, strain gbp2, stronger effect = lower value 0.988 | locus YCL016C, strain dcc1, stronger effect = lower value 0.992 | locus YCL029C, strain bik1, stronger effect = lower value 1.01 | locus YCL069W, strain vba3, stronger effect = lower value 0.989 | locus YCR088W, strain abp1, stronger effect = lower value 0.983 | locus YDL005C, strain med2, stronger effect = lower value 0.993 | locus YDL035C, strain GPR1, stronger effect = lower value 1.02 | locus YDL040C, strain nat1, stronger effect = lower value 0.995 | locus YDL074C, strain BRE1, stronger effect = lower value 1.01 | locus YDL101C, strain DUN1, stronger effect = lower value 1.01 | locus YDL185W, strain tfp1, stronger effect = lower value 0.997 | locus YDL192W, strain arf1, stronger effect = lower value 1 | locus YDR001C, strain nth1, stronger effect = lower value 0.964 | locus YDR069C, strain doa4, stronger effect = lower value 1.01 | locus YDR101C, strain arx1, stronger effect = lower value 1 | locus YDR137W, strain rgp1, stronger effect = lower value 0.938 | locus YDR159W, strain sac3, stronger effect = lower value 0.991 | locus YDR162C, strain NBP2, stronger effect = lower value 1.03 | locus YDR195W, strain ref2 0.98 | locus YDR297W, strain sur2, stronger effect = lower value 0.998 | locus YDR318W, strain mcm21, stronger effect = lower value 0.998 | locus YDR334W, strain swr1, stronger effect = lower value 0.982 | locus YDR335W, strain msn5, stronger effect = lower value 0.996 | locus YDR388W, stronger effect = lower value 1.01 | locus YDR392W, strain spt3, stronger effect = lower value 0.936 | locus YDR502C, strain sam2, stronger effect = lower value 0.999 | locus YEL003W, strain gim4, stronger effect = lower value 0.991 | locus YEL037C, strain rad23, stronger effect = lower value 0.983 | locus YEL061C, strain CIN8 (second series), stronger effect = lower value 0.988 | locus YEL061C, strain CIN8, stronger effect = lower value 1.01 | locus YER015W, strain faa2, stronger effect = lower value 0.998 | locus YER016W, strain bim1, stronger effect = lower value 0.967 | locus YER110C, stronger effect = lower value 1.01 | locus YER111C, strain swi4, stronger effect = lower value 0.98 | locus YER155C, strain BEM2 (second series), stronger effect = lower value 0.996 | locus YER155C, strain BEM2, stronger effect = lower value 1 | locus YER167W, strain BCK2, stronger effect = lower value 1.01 | locus YFR010W, strain ubp6, stronger effect = lower value 0.987 | locus YGL078C, strain dbp3, stronger effect = lower value 1 | locus YGL086W, strain mad1, stronger effect = lower value 0.994 | locus YGL167C, strain pmr1, stronger effect = lower value 1.01 | locus YGL173C, strain kem1, stronger effect = lower value 1.02 | locus YGL227W, strain vid30, stronger effect = lower value 1 | locus YGL240W, strain doc1, stronger effect = lower value 1.02 | locus YGL248W, strain PDE1, stronger effect = lower value 1.02 | locus YGL253W, strain hxk2, stronger effect = lower value 0.99 | locus YGR078C, strain PAC10, stronger effect = lower value 1 | locus YGR135W, strain pre9, stronger effect = lower value 0.986 | locus YGR252W, strain gcn5, stronger effect = lower value 0.954 | locus YHR013C, strain ard1, stronger effect = lower value 1.03 | locus YHR027C, strain rpn1, stronger effect = lower value 0.989 | locus YHR030C, strain SLT2, stronger effect = lower value 1.01 and 1.03 | locus YHR079C, strain IRE1 (second series), stronger effect = lower value 0.996 | locus YHR079C, strain IRE1, stronger effect = lower value 1.06 | locus YHR094C, strain hxt1, stronger effect = lower value 1 | locus YHR129C, strain ARP1, stronger effect = lower value 1.01 | locus YHR142W, strain chs7, stronger effect = lower value 0.982 | locus YHR200W, strain rpn10, stronger effect = lower value 0.995 | locus YIL066C, strain RNR3, stronger effect = lower value 1.03 | locus YIL073C, strain SPO22, stronger effect = lower value 1.04 | locus YIL125W, strain kgd1, stronger effect = lower value 1 | locus YIR030C, strain dcg1, stronger effect = lower value 1 | locus YJL092W, strain hpr5, stronger effect = lower value 0.991 | locus YJL095W, strain BCK1 (second series), stronger effect = lower value 0.983 | locus YJL095W, strain BCK1, stronger effect = lower value 1.02 and 1.06 | locus YJL115W, strain asf1, stronger effect = lower value 0.979 | locus YJL129C, strain trk1, stronger effect = lower value 1 | locus YJL134W, strain LCB3, stronger effect = lower value 1.01 | locus YJL154C, strain vps35, stronger effect = lower value 0.991 | locus YJL164C, strain tpk1, stronger effect = lower value 0.995 | locus YJL166W, strain qcr8, stronger effect = lower value 1.02 | locus YJL168C, strain set2, stronger effect = lower value 0.997 | locus YJL187C, strain SWE1 (second series), stronger effect = lower value 1.01 | locus YJL187C, strain SWE1, stronger effect = lower value 0.998 | locus YJR043C, strain POL32, stronger effect = lower value 1.01 | locus YJR066W, strain TOR1, stronger effect = lower value 1.01 | locus YJR075W, strain HOC1, stronger effect = lower value 1.02 | locus YKL009W, strain mrt4, stronger effect = lower value 1.02 | locus YKL068W, stronger effect = lower value 1 | locus YKL085W, strain MDH1 (second series), stronger effect = lower value 1.01 | locus YKL085W, strain MDH1, stronger effect = lower value 1.01 | locus YKL160W, strain elf1, stronger effect = lower value 1.01 | locus YKR001C, strain vps1, stronger effect = lower value 0.982 | locus YKR026C, strain gcn3, stronger effect = lower value 1.07 | locus YKR091W, strain srl3, stronger effect = lower value 1 | locus YLL001W, strain dnm1, stronger effect = lower value 1.02 | locus YLL026W, stronger effect = lower value 0.992 | locus YLL041C, strain sdh2, stronger effect = lower value 0.999 | locus YLR027C, strain aat2, stronger effect = lower value 0.993 | locus YLR039C, strain RIC1, stronger effect = lower value 1 | locus YLR058C, strain SHM2, stronger effect = lower value 1.01 | locus YLR102C, strain apc9, stronger effect = lower value 0.997 | locus YLR113W, strain HOG1, stronger effect = lower value 1.04 | locus YLR221C, strain rsa3, stronger effect = lower value 0.991 | locus YLR258W, strain gsy2, stronger effect = lower value 0.991 | locus YLR262C, strain YPT6 (second series), stronger effect = lower value 0.975 | locus YLR262C, strain YPT6, stronger effect = lower value 1.09 | locus YLR268W, strain sec22, stronger effect = lower value 1.01 | locus YLR320W, strain mms22, stronger effect = lower value 0.987 | locus YLR330W, strain CHS5, stronger effect = lower value 1.01 | locus YLR342W, strain FKS1 (second series), stronger effect = lower value 0.974 | locus YLR342W, strain FKS1, stronger effect = lower value 1.01 | locus YLR357W, strain rsc2, stronger effect = lower value 1.02 | locus YLR370C, strain arc18, stronger effect = lower value 0.999 | locus YLR371W, strain rom2, stronger effect = lower value 0.991 | locus YLR384C, strain iki3, stronger effect = lower value 0.989 | locus YLR418C, strain cdc73, stronger effect = lower value 0.994 | locus YML016C, strain PPZ1, stronger effect = lower value 1.01 | locus YML032C, strain rad52, stronger effect = lower value 1.01 | locus YML120C, strain ndi1, stronger effect = lower value 0.997 | locus YML124C, strain tub3, stronger effect = lower value 0.985 | locus YMR058W, strain fet3, stronger effect = lower value 0.995 | locus YMR078C, strain ctf18, stronger effect = lower value 0.994 | locus YMR125W, strain sto1, stronger effect = lower value 0.998 | locus YMR129W, stronger effect = lower value 0.988 | locus YMR205C, strain PFK2, stronger effect = lower value 1 | locus YMR223W, strain ubp8, stronger effect = lower value 0.997 | locus YMR231W, strain pep5, stronger effect = lower value 1 | locus YMR263W, strain SAP30, stronger effect = lower value 1 | locus YMR307W, strain GAS1, stronger effect = lower value 0.969 | locus YNL067W, strain RPL9B, stronger effect = lower value 1.01 | locus YNL071W, strain lat1, stronger effect = lower value 0.984 | locus YNL153C, strain GIM3, stronger effect = lower value 1 | locus YNL183C, strain NPR1, stronger effect = lower value 1 | locus YNL209W, strain ssb2, stronger effect = lower value 0.995 | locus YNL233W, strain BNI4, stronger effect = lower value 1.02 | locus YNL248C, strain rpa49, stronger effect = lower value 1.03 | locus YNL250W, strain rad50, stronger effect = lower value 1 | locus YNL271C, strain bni1, stronger effect = lower value 1 | locus YNL298W, strain CLA4, stronger effect = lower value 0.984 | locus YNL307C, strain MCK1, stronger effect = lower value 1.03 | locus YNL322C, strain KRE1 (second series), stronger effect = lower value 1 | locus YNL322C, strain KRE1, stronger effect = lower value 1.01 | locus YNR049C, strain mso1, stronger effect = lower value 0.985 | locus YNR052C, strain pop2, stronger effect = lower value 0.999 | locus YOL012C, strain htz1 1.31 | locus YOL147C, strain pex11, stronger effect = lower value 1.01 | locus YOR001W, strain rrp6, stronger effect = lower value 0.997 | locus YOR061W, strain CKA2, stronger effect = lower value 1.02 | locus YOR069W, strain VPS5, stronger effect = lower value 1.01 | locus YOR070C, strain gyp1, stronger effect = lower value 0.999 | locus YOR080W, strain dia2, stronger effect = lower value 1.01 | locus YOR083W, strain WHI5, stronger effect = lower value 1.03 | locus YOR106W, strain vam3, stronger effect = lower value 1 | locus YOR136W, strain idh2, stronger effect = lower value 0.994 | locus YOR144C, strain elg1, stronger effect = lower value 0.991 | locus YOR184W, strain ser1, stronger effect = lower value 1.03 | locus YOR231W, strain MKK1, stronger effect = lower value 1.05 | locus YOR265W, strain rbl2, stronger effect = lower value 0.997 | locus YOR270C, strain vph1, stronger effect = lower value 0.962 | locus YOR290C, strain snf2, stronger effect = lower value 0.975 | locus YOR316C, strain cot1, stronger effect = lower value 0.999 | locus YPL051W, strain arl3, stronger effect = lower value 1.01 | locus YPL078C, strain atp4, stronger effect = lower value 1.01 | locus YPL106C, strain sse1, stronger effect = lower value 0.974 | locus YPL240C, strain hsp82, stronger effect = lower value 0.993 | locus YPL241C, strain CIN2, stronger effect = lower value 1.01 | locus YPL256C, strain CLN2, stronger effect = lower value 1.05 | locus YPR119W, strain clb2, stronger effect = lower value 1 | locus YPR141C, strain kar3, stronger effect = lower value 1.03 | locus YPR163C, strain tif3, stronger effect = lower value 1 | locus YPR167C, strain met16, stronger effect = lower value 0.998 | strain wtn01, stronger effect = lower value 0.976
